This is an account of results in PubChem BioAssay AID2314 (National Center for Advancing Translational Sciences (NCATS), 2010).

The structures appear in SMILES notation. Screen size: about 300,000 compounds; about 37,000 (12%) were called active. The sample holds actives, similar compounds and a random draw of the others, so the mix is not that of the screen. A number with no mark means an inactive call. No stated cut-off is given here; in the data, active means max response mostly above about 13% (no sharp cut-off); inactive means mostly below about 14%.

This test is described as follows: Cycloheximide Counterscreen for Small Molecule Inhibitors of Shiga Toxin. Further: read at 38.3 µM for the half of the compounds with a filed dose; 0% is about no effect. As to conditions: cell reporter, cycloheximide protein synthesis inhibition counterscreen; hits give high values.
Consider `CCc1ccc(OCC2c3cc(OC)c(OC)cc3CCN2C(C)=O)cc1` (stereo not drawn), for which the max response is -2.66%.

With `Cc1cc(C)nc(N/N=C/c2ccncc2)n1`, the max response is 0.636%.

Regarding `CN(C)c1ccc(NC(=S)N(CCc2ccccc2)C2CC(=O)N(c3c(Cl)cccc3Cl)C2=O)cc1` (stereo not drawn), the max response is 9.01%.

Regarding `Cc1ccc(C(=O)NN(CCC#N)C2=NS(=O)(=O)c3ccccc32)cc1`, the max response was 0.601%.

For `CCOC(=O)NC(=O)/C(C#N)=C\c1ccccc1`, the max response was -1.84%.

With `Cc1ccc(-c2nc3ccccc3[nH]2)cc1N`, the max response was 34.2%.

For `CCOC(=O)C1(Cc2ccc(Cl)cc2)CCN(C(=O)C2=NNC(=O)CC2)CC1`, the max response is 10.1% (active).

As to `CCNCCC(=O)N1c2ccccc2Sc2ccc(NC(=O)OCC)cc21`, the max response is -6.47%.

In the case of `CC12COC3(C(=O)Nc4ccc(Cl)cn4)CC1CCC32C` (stereo not drawn), the max response is -1.53%.

With `CN(C)c1nc(N)nc(CSc2nnnn2-c2cccc3ccccc23)n1`, the max response is -1%.

As to `COC(=O)c1ccc(/C=C2/C(=O)Oc3ccccc32)cc1`, the max response is -4.87%.

For `COc1ccc(C(=O)Oc2cc(/C=N/NS(=O)(=O)c3ccc(C)cc3)ccc2OC)cc1`, the max response was 1.6%.

As for `COc1ccc(Cl)cc1C(=O)NCC#N`, the max response is -1.71%.

For the compound `Cn1nnc(NC(=S)NC(=O)c2ccccc2)n1`, the max response is 10.8%.

With `Cc1ccc(NC(=O)CSc2sc3c(O)cc(=O)[nH]c3c2C#N)cc1C`, the max response is -5.26%.

For the compound `CCOc1ccc(S(=O)(=O)N2CCC(C(=O)NCc3ccccn3)CC2)cc1Cl`, the max response is -1.51%.

Consider `O=C(N/N=C/c1cc2c(cc1Br)OCO2)C1COc2ccccc2O1` (stereo not drawn), for which the max response was 52.6% (active).

With `CC(C)CCOc1ccc(C(=O)C[N+]2(C)CCOCC2)cc1`, the max response was -6.71%.

`COc1ccc(-c2noc(CSc3ccc(C)cc3)n2)cc1`: the max response was 10.3%.

Turning to `NNC(=O)CNC(c1ccccc1)c1cc(Cl)ccc1NC(=O)c1ccccc1` (stereo not drawn), the max response was -3.14%.

For `Cc1cc(C)cc(OCC(=O)Nc2cc(NC(=O)COc3cc(C)cc(C)c3)cc(C(=O)O)c2)c1`, the max response was -5.04%.

Consider `CC1CC2=C(CC1/C=N/NC(N)=S)C(C)(C)CCC2` (stereo not drawn), for which the max response is -1.08%.

`CCc1ccc2[nH]c(=O)c(Cc3ccccc3)c(O)c2c1`: the max response was 0.407%.

Take `CSc1ccccc1OCc1cc(C(=O)N2C[C@H]3CC[C@H]2C3)no1`: the max response is 45.3% (active).

For the compound `Cc1ccc(C(C)(C)C)c(OCCCCN2CCCC2)c1`, the max response is -1.44%.

With `COc1ccc(NC(=O)CN2C(=O)COc3ccc(S(=O)(=O)N4CCOCC4)cc32)cc1`, the max response is -5.3%.

For the compound `Cc1ccc2[nH]cc(CCCN3C(=O)c4ccccc4C3=O)c2c1`, the max response is 10.1% (active).

As for `CCCC(C(=O)n1nc(C)cc1C)C(NS(=O)(=O)c1ccc(C)cc1)c1ccccc1` (stereo not drawn), the max response was 8.08%.

As for `O=C(Nc1ccccc1)Nc1nc2ccccc2s1`, the max response is 37.9% (active).

Regarding `O=C(NCc1ccc2c(c1)OCO2)C(=O)NCC1OCCN1S(=O)(=O)c1ccc(F)cc1` (stereo not drawn), the max response is 0.524%.

On to `Cc1ccc(C)c(S(=O)(=O)Nc2cc(C)on2)c1`, for which the max response is -1.71%.

`COc1ccc(S(=O)(=O)N2CCOC2CNC(=O)C(=O)NCc2ccncc2)cc1OC` (stereo not drawn): the max response was -2.13%.

Turning to `S=C(Nc1ccc(Cl)cc1Cl)N1CCCC1`, the max response was 60.1% (active).

As for `CCCCOC(=O)c1[nH]c(C)c(C(=O)OC)c1C`, the max response was 60.6% (active).

With `CC(C)Cn1c(N2CCN(C(=O)/C=C/c3ccccc3)CC2)nc2ccccc21`, the max response was 3.07%.

In the case of `CC(=O)Nc1cccc([N+](=O)[O-])c1`, the max response is 5.16%.

Regarding `O=C(CCN1c2ccccc2Sc2ccccc21)Nc1ccccc1`, the max response is 9.13%.

As to `CN(C(=O)CSc1nc(C2CC2)nc2ccccc12)c1nc(-c2ccccc2)cs1`, the max response is 4.58%.

For `COc1ccccc1N(CC(=O)N/N=C(\C)c1ccccc1O)S(=O)(=O)c1ccc(C)cc1`, the max response is -1.67%.

Regarding `O=C(NCc1cccc(CNC(=O)Nc2cccc(O)c2)c1)Nc1cccc(O)c1`, the max response is -1.08%.

Consider `NS(=O)(=O)c1ccc2nc(NC(=O)CS(=O)(=O)c3ccc(F)cc3)sc2c1`, for which the max response was 1.51%.

Take `COc1ccc(C(=O)NCc2nnc(SCC(=O)NC3=NCCS3)n2C)cc1`: the max response was -2.2%.

Turning to `Cc1cccc(N2Cc3ccccc3C2=NC(=O)c2ccc(Cl)nc2)c1`, the max response was 35.1% (active).

In the case of `COc1cc(OC)c(C(=S)N2CCCC2)cc1OC`, the max response is -2.47%.

With `O=C(Nc1ccccc1)C1CCN(C(=O)c2ccc(Br)cc2)CC1`, the max response was 11.6%.

In the case of `COc1ccc(C(=O)N2CCC(C(=O)Nc3ccc(C)cc3)CC2)cc1`, the max response is 4.42%.

In the case of `O=C(/C(=C/c1cccc(Cl)c1)c1nc2ccccc2[nH]1)c1ccccc1`, the max response is 46.6% (active).

`CCOC(=O)Cn1c(=O)n(Cc2ccc(OC)cc2)c(=O)c2cccnc21`: the max response is -5.57%.

As to `COc1ccc(C(=O)Nc2ccc(C3(C#N)CCCC3)cc2)cc1OC`, the max response is 20.7% (active).

Turning to `CC(=O)NC(=S)Nc1ccc(NC(=S)NC(=O)c2ccc([N+](=O)[O-])cc2)cc1`, the max response was 10.5%.

In the case of `COc1ccc(S(=O)(=O)n2cnc3ccccc32)c(C)c1`, the max response is 8.08%.

On to `O=C(Cn1nc([N+](=O)[O-])nc1Br)NC1CCCCC1`, for which the max response is -4.71%.

Consider `CC(=O)c1cccc(NC(=O)COc2ccc(S(=O)(=O)N3CCOCC3)cc2)c1`, for which the max response was 0.879%.

In the case of `O=c1c2c(nc3nc[nH]n13)CCC2`, the max response was -2.72%.

In the case of `O=C(O)CCCn1cc(NC(=O)COc2cccc(Cl)c2)cn1`, the max response is -1.65%.

For `CCOC(=O)c1sc(NC(=O)CSc2nc3c(c(=O)n2-c2ccccc2)SCC3)c(C(=O)OCC)c1C`, the max response was -2.16%.

Consider `COc1ccc(CCNc2nc(C)cc(C)n2)cc1OC`, for which the max response was -4.51%.

Regarding `O=C(NCc1cc(C(F)(F)F)cc(C(F)(F)F)c1)C1CC(c2cccc(F)c2)=NO1` (stereo not drawn), the max response is -1.65%.
